Screening results from PubChem.
NPSR antag – qHTS Assay for Antagonists of the Neuropeptide S Receptor: cAMP Signal Transduction | Q6W5P4 | CHO-NPSR cells, cAMP TR-FRET, antagonist mode | Potency, µM (series often up to 38.3 µM), actives largely listed as inhibitors | 220,000 tested, 1% active | AID 1461, 2008; also: nearly all actives have a fitted effect of over 50% in size
Target sequence (Q6W5P4 whole entry, looked up): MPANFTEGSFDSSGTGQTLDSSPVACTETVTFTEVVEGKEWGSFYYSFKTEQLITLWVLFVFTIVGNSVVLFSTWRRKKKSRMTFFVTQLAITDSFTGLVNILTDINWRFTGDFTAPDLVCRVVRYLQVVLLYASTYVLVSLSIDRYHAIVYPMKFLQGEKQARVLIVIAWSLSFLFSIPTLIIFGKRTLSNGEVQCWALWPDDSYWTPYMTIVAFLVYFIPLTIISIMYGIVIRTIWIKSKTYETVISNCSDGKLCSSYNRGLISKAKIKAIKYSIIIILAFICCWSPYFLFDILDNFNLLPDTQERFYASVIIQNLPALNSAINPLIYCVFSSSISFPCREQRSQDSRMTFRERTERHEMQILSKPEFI
IMPase Li inh – qHTS Assay for Identifying the Cell-Membrane Permeable IMPase Inhibitors: Potentiation with Lithium; CHO-M1 cells, IP1 TR-FRET (IP-One), carbachol + lithium; 210,000 tested, 0.35% active; Potency, µM (series often up to 59.4 µM), usual class: inhibitors;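 also: IP1 builds up when IMPase is blocked and the TR-FRET signal falls; nearly all actives have a fitted effect of over 50% in size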
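Lithium-sensitised IP1 accumulation assay; M1-expressing CHO cells treated 30 min at 37C with compound. Competitive antibody detection by time-resolved FRET followed a 10 min room-temperature lysis step.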
HttQ103 aggreg – qHTS Multiplex Assay to Identify Dual Action Probes in a Cell Model of Huntington: Aggregate Formation (GFP). Potency, µM (top dose mostly 46.1 µM), actives largely listed as inhibitors. AID 1688, 2009. PC12 HttQ103-GFP aggregates, Acumen cytometry, 40 h. 220,000 tested, 1.1% active; also: nearly all actives have a fitted effect of over 60% in size
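Multiplexed with ATP-based cell death, this channel scores GFP aggregates in PC12 cells expressing inducible HTTex1-Q103-GFP. Induction used 100 nM tebufenozide; compounds were tested in concentration series.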
HTT cytoprotect – qHTS Multiplex Assay to Identify Dual Action Probes in a Cell Model of Huntington: Cytoprotection (ATP). 230,000 tested, 0.14% active. PC12 HTT-Q103 induced, cytoprotection, ATP luminescence, 40 h. Potency, µM (highest dose often 56.4 µM), actives largely listed as activators. AID 1471, 2008; also: nearly all actives have a fitted effect of over 45% in size
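Compounds were screened for protection of PC12 cells against cell death after tebufenozide induction (100 nM final) of mutant Huntingtin exon 1 (Q103) fused to GFP.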
IMPase cell inh – qHTS Assay for Identifying the Cell-Membrane Permeable IMPase Inhibitors; 120,000 tested, under 10 active; CHO-M1 cells, IP1 accumulation, HTRF TR-FRET ratio; AID 901, 2007; Inositol monophosphatase 1 (Rattus norvegicus), P97697; inhibition (IP1 accumulation), % at 46.1 µM; active = well fitted curve in the direction sought with a large enough effect in the signal ratio, not every such curve was filed as active; inconclusive = small, poorly fitted or top-dose-only effect, or a change in a side signal; inactive = no such curve, though single readings can be large or run the other way; the % refers to the signal ratio;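 also: cells stimulated with carbachol in lithium chloride buffer; higher means more IMPase inhibition seen as more IP1 and lower FRET ratio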
Target sequence (P97697 whole entry, looked up): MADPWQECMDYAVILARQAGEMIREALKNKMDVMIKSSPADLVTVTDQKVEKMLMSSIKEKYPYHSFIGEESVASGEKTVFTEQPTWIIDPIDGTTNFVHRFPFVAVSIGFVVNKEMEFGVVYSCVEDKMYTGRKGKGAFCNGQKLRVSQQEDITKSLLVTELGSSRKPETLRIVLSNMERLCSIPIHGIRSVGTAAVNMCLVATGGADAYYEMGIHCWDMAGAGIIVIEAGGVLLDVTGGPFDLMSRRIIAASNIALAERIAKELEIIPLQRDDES
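The IP-One HTRF competitive assay in carbachol-stimulated CHO-M1 cells quantifies cellular IP1. Compounds spanned up to 46 uM final, and activity is expressed as AC50 from concentration-response fits of the ratio and donor data.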
PNC inhibitor – High Content Assay for Compounds that inhibit the Assembly of the Perinucleolar Compartment. PC3M PTB-GFP, PNC prevalence imaging, 16 h; active compounds read low. activity change (PNC), negative = inhibition, % at 10 µM. 140,000 tested, 3.1% active;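 active = readout at or below -70, meaning at least 70% loss of cells showing the perinucleolar compartment, a nuclear body marking cancer cells; inconclusive = readout between -30 and a set limit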
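PC3M cells stably expressing PTB-GFP, 750–1000 cells/well, treated 16 h at 37 °C with compound (23 nl of library stock), in duplicate. After paraformaldehyde fixation and Hoechst stain, imaged at 20x; PNC prevalence scored by image analysis.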
A number is an active result; [ ] = another dose, or the depositor's remark. Compounds with a hit are over-represented: about 3.4% of the library has one in this group of screens. Unless noted, calls follow the shape of the dose curve; as a rule, active = well fitted curve in the direction sought with a large enough effect; inconclusive = small, poorly fitted or top-dose-only effect, or another doubt; inactive = no such curve, though single readings can be large; an effect the other way counts as inactive or inconclusive.

How did Cn1c(SCC(=O)c2ccc3c(c2)OCCO3)nnc1C(F)(F)F do in these assays?
NPSR antag: inactive; HttQ103 aggreg: inactive[9.22 µM]; HTT cytoprotect: inactive[10 µM]

What do the screens show for `CC(C)CCNC(=O)c1ccc(Cl)c(NC(=O)c2ccccc2F)c1`?
NPSR antag: inactive; IMPase Li inh: inactive; HttQ103 aggreg: inactive[9.22 µM]; HTT cytoprotect: inactive[10 µM]

What do the screens show for `COc1ccc(CCNC(=O)C2CCN(S(C)(=O)=O)CC2)cc1OC`?
NPSR antag: inactive; IMPase Li inh: inactive; HttQ103 aggreg: inactive; HTT cytoprotect: inactive[10 µM]; IMPase cell inh: inactive[1.84 µM]; PNC inhibitor: inactive

How did CC1=NN(C(=O)Cn2nc([N+](=O)[O-])c(Br)c2C)C(O)(C(F)(F)F)C1 (stereo not drawn) do in these assays?
NPSR antag: inactive; IMPase Li inh: inactive; HttQ103 aggreg: inactive; HTT cytoprotect: inactive[10 µM]; PNC inhibitor: inactive

Results for CC(C)(C)c1nnc2sc(SC/C(O)=C(\C#N)c3nc4ccccc4[nH]3)nn2c1=O ?
NPSR antag: inconclusive; IMPase Li inh: 13µM; HttQ103 aggreg: inactive; HTT cytoprotect: inactive; IMPase cell inh: inactive; PNC inhibitor: -95

Results for CCN1CCCC1CN=Cc1c(O)n(-c2ccccc2)c(=O)c2ccccc12 (stereo not drawn) ?
NPSR antag: inactive; IMPase Li inh: inactive; HttQ103 aggreg: inactive; HTT cytoprotect: inactive[0.074 µM]; IMPase cell inh: inactive; PNC inhibitor: -92

What do the screens show for `CC#CC(=O)N1CCC(CO)(CCc2ccccc2)CC1`?
NPSR antag: inactive; IMPase Li inh: inactive; HttQ103 aggreg: inactive[9.22 µM]; HTT cytoprotect: inactive[10 µM]

How did Cc1nn(C)c(Cl)c1/C=C/C(=O)O do in these assays?
NPSR antag: inactive; IMPase Li inh: inactive; HttQ103 aggreg: inactive; HTT cytoprotect: inactive[10 µM]

What do the screens show for `Cc1cc(S(=O)(=O)N(Cc2ccccc2)Cc2ccc(N(C)C)cc2)ccc1-n1cnnn1`?
NPSR antag: inactive; IMPase Li inh: inactive; HttQ103 aggreg: inactive; HTT cytoprotect: inactive[10 µM]; IMPase cell inh: inactive; PNC inhibitor: -118.9

How did Cc1ccc(-c2nc(C(Cl)Cl)c3ccccc3n2)cc1 do in these assays?
NPSR antag: inconclusive; HttQ103 aggreg: 0.89µM; HTT cytoprotect: inactive[10 µM]

How did COc1ccc(CNc2ccnc(-c3ccccc3CN(C)C)n2)c(OC)c1 do in these assays?
IMPase Li inh: inactive; HTT cytoprotect: inactive

Results for Cc1cc2nc(-c3ccc(NC(=O)c4ccccc4F)cc3)oc2cc1C ?
IMPase cell inh: inactive

What do the screens show for `Cc1ccc(Cl)cc1NC(=S)N(CCCN1CCOCC1)Cc1ccco1`?
NPSR antag: inactive; IMPase Li inh: inactive; HttQ103 aggreg: inactive; HTT cytoprotect: inactive

Results for Cn1c(SCC(=O)N2CCc3ccccc3C2)nnc1-c1ccncc1 ?
NPSR antag: inactive; IMPase Li inh: inactive; HttQ103 aggreg: inactive; HTT cytoprotect: inactive[10 µM]; PNC inhibitor: inconclusive

Results for CCOC(=O)CN1C(=O)S/C(=C/C=C/c2ccc(N(C)C)cc2)C1=O ?
NPSR antag: inactive; IMPase Li inh: inactive; HttQ103 aggreg: inconclusive; HTT cytoprotect: inactive[10 µM]; PNC inhibitor: inactive

How did CC(C)CN1CCC2(CC1)CCN(C(=O)c1cnccn1)CC2 do in these assays?
IMPase Li inh: inactive; HTT cytoprotect: inactive

How did Cc1cc(C)c(C(N)=O)c(Nc2cccc(Cl)c2)n1 do in these assays?
NPSR antag: inactive; IMPase Li inh: inactive; HttQ103 aggreg: inactive; HTT cytoprotect: inactive[10 µM]; IMPase cell inh: inactive; PNC inhibitor: -100

What do the screens show for `Cc1[nH]nc2c1C(c1cccnc1)N(c1ccc(Br)cc1)C2=O` (stereo not drawn)?
NPSR antag: inactive; IMPase Li inh: inactive; HttQ103 aggreg: inactive; HTT cytoprotect: inactive[10 µM]; IMPase cell inh: inactive; PNC inhibitor: -83

How did Cc1cc(C(=O)N/N=C/c2cn[nH]c2-c2ccccc2)cs1 do in these assays?
NPSR antag: inactive; IMPase Li inh: inactive; HttQ103 aggreg: inactive; PNC inhibitor: -114

How did COc1ccccc1-c1nnc(Nc2nc3c(OC)cccc3s2)o1 do in these assays?
NPSR antag: inactive; IMPase Li inh: inconclusive; HttQ103 aggreg: inactive; HTT cytoprotect: inactive[10 µM]; IMPase cell inh: inactive; PNC inhibitor: -86.6

What do the screens show for `Cc1nc2cnc(OCc3ccccc3)nc2n(Cc2ccc(F)cc2)c1=O`?
IMPase Li inh: inactive; HTT cytoprotect: inactive

Results for CCOc1ccc(Br)cc1/C(C)=N\NC1=NCCN1 ?
NPSR antag: inactive; IMPase Li inh: inactive; HttQ103 aggreg: 13µM; HTT cytoprotect: inactive; IMPase cell inh: inactive; PNC inhibitor: inactive

What do the screens show for `Cc1onc(-c2ccccc2)c1C(=O)Nc1nnc(-c2ccncc2)s1`?
NPSR antag: inactive; IMPase Li inh: inactive; HttQ103 aggreg: inactive; HTT cytoprotect: inactive; IMPase cell inh: inconclusive; PNC inhibitor: inactive

What do the screens show for `CCCC/C(=N\NC(=O)c1ccc(Br)o1)c1ccccc1`?
NPSR antag: inactive; IMPase Li inh: inactive; HttQ103 aggreg: inactive; PNC inhibitor: -113.8

Results for CCN1CCN(Cc2c(O)ccc3c2O/C(=C\C=C\c2ccccc2)C3=O)CC1 ?
NPSR antag: 4µM; IMPase Li inh: inactive; HttQ103 aggreg: inactive; HTT cytoprotect: inactive[0.074 µM]; PNC inhibitor: inactive

How did COC(=O)CSc1nc2sc3c(c2c(=O)n1-c1ccccc1C)CC(C)(C)OC3 do in these assays?
IMPase cell inh: inactive

What do the screens show for `Cc1ccc(-c2nnn(CC(=O)N(Cc3ccco3)C(C(=O)NC3CCCC3)c3cccs3)n2)o1` (stereo not drawn)?
NPSR antag: inactive; IMPase Li inh: inactive; HttQ103 aggreg: inactive; HTT cytoprotect: inactive[10 µM]; IMPase cell inh: inactive; PNC inhibitor: -100

How did CCNc1c(C(=O)O)ccc2c1C(=O)c1ccccc1C2=O do in these assays?
NPSR antag: inactive; IMPase Li inh: inactive; HttQ103 aggreg: inactive; HTT cytoprotect: inactive[10 µM]; IMPase cell inh: inactive; PNC inhibitor: -85

What do the screens show for `COc1ccc(-n2nc3cc(C)c(NC(=S)NC(=O)c4ccccc4C)cc3n2)cc1`?
NPSR antag: inconclusive; IMPase Li inh: 13µM; HttQ103 aggreg: inactive; HTT cytoprotect: inactive; IMPase cell inh: inactive; PNC inhibitor: inactive

Results for Cc1ccc(NC(=O)C2=CCN(S(=O)(=O)c3ccc(F)cc3)CC2)cc1 ?
NPSR antag: inactive; IMPase Li inh: inactive; HttQ103 aggreg: inactive; PNC inhibitor: inactive

Results for O=C(NCCc1nc2ccccc2[nH]1)/C(=C/c1ccco1)NC(=O)c1ccco1 ?
NPSR antag: inactive; IMPase Li inh: inactive; HttQ103 aggreg: inactive; HTT cytoprotect: inactive[10 µM]; PNC inhibitor: inconclusive
